Data: PubChem BioAssay AID720517 (National Center for Advancing Translational Sciences (NCATS), 2013)
Results filed as inconclusive are left out. Where a call stands in place of a potency, no number is given. Activity calls are given as the source filed them. Calls follow the shape of the dose curve; as a rule, active = well fitted activation curve with a large enough effect; inconclusive = small, poorly fitted or top-dose-only effect; inactive = flat fitted curve, though single readings scatter.

Assay: qHTS for Inhibitors of Cell Surface uPA Generation: FP59 Counterscreen for Cherry-picked Compounds
Conditions: FP59 anthrax toxin cytotoxicity counterscreen, cells; series mostly up to 115 µM

Q: For `O=C(CCN1CCN(c2ccccc2F)CC1)Nc1ccc(F)cc1`, which Potency is on record?
A: inactive

Q: For `CC(C(=O)Nc1nccs1)c1ccc([N+](=O)[O-])cc1` (stereo not given), which Potency is on record?
A: inactive

Q: For `O=C(/C=C/c1cccc(F)c1)Nc1cc(S(=O)(=O)N2CCOCC2)ccc1Cl`, which Potency is on record?
A: inactive

Q: With `Cc1nnc2ccc(-c3ccc(NS(=O)(=O)c4ccc(Cl)s4)cc3)nn12` as the compound, how does the Potency read?
A: inactive

Q: With `CN(C(=O)CCn1c(=S)oc2ccccc21)c1ccc(F)cc1` as the compound, how does the Potency read?
A: inactive

Q: Which Potency does the source give for `COc1cc(/C=N/NC(=O)Cc2csc(C)n2)ccc1OCC(C)C` here?
A: inactive

Q: With `CCNc1nc(Nc2ccc(C)c(Cl)c2)c2cnn(C)c2n1` as the compound, how does the Potency read?
A: inactive

Q: With `COc1ccc(OC)c(S(=O)(=O)N2CCC(NC(=O)c3ccccc3)CC2)c1` as the compound, how does the Potency read?
A: inactive

Q: Which Potency does the source give for `CCC(C)Nc1cc(C)nc2ncnn12` (stereo not given) here?
A: inactive

Q: With `COc1ccc(-c2cccc(-c3cc(=O)oc4cc(OC)c(OC)c(OC)c34)c2)cc1` as the compound, how does the Potency read?
A: inactive

Q: With `C#CCN1C=C(C(=O)OCC)C(C)NS1(=O)=O` (stereo not given) as the compound, how does the Potency read?
A: inactive

Q: For `Cc1cc(-c2ccccc2)nc(N/N=C/c2ccc(N(C)C)cc2)n1`, which Potency is on record?
A: inactive

Q: Which Potency does the source give for `C[C@H]1CN([C@@H](C)CO)C(=O)c2cccc(NC(=O)c3cnccn3)c2O[C@@H]1CN(C)S(=O)(=O)c1ccc(F)cc1` here?
A: inactive

Q: Which Potency does the source give for `CC(NC(=O)NC1CCCCC1)C(c1cccs1)N1CCN(C)CC1` (stereo not given) here?
A: inactive

Q: For `CCOc1cc(C(=S)N2CCOCC2)ccc1OC(=O)c1cccc(C)c1`, which Potency is on record?
A: inactive

Q: For `CC1(C)CC(=O)C([N+](=O)[O-])=C(NCCCC(=O)O)C1`, which Potency is on record?
A: inactive

Q: Which Potency does the source give for `COC(=O)[C@]1(Cc2ccccc2)N[C@H](CN(C)C(=O)Nc2ccccc2)[C@@H]2C(=O)N(Cc3ccccc3)C(=O)[C@@H]21` here?
A: inactive

Q: For `O=C(NCCS(=O)(=O)N1CCC2(CC1)OCCO2)c1ccc(F)cc1`, which Potency is on record?
A: inactive

Q: Which Potency does the source give for `COc1ccc(-c2cc3nc(C)cc(-c4ccc(OC)cc4)n3n2)cc1` here?
A: inactive

Q: With `Cc1cc(=O)[nH]c(=S)[nH]1` as the compound, how does the Potency read?
A: inactive

Q: With `COc1cc(C2NC(=O)NC(C)=C2C(=O)OCC2CCCCC2)ccc1O` (stereo not given) as the compound, how does the Potency read?
A: inactive

Q: For `CCN(CC(=O)Nc1c(F)cccc1F)C(=O)c1ccc(-c2ccc(C(C)=O)cc2)o1`, which Potency is on record?
A: inactive

Q: With `Cc1ccc(S(=O)(=O)N(C)c2ccc(OC(=O)c3ccc(=O)[nH]c3)cc2)cc1` as the compound, how does the Potency read?
A: inactive

Q: With `CC(C)CNC(=O)COC(=O)CCC(=O)c1cccs1` as the compound, how does the Potency read?
A: inactive

Q: For `COCCN(C(=O)c1ccc(OC2CCN(S(=O)(=O)N(C)C)CC2)cc1)C(C)C`, which Potency is on record?
A: inactive

Q: For `Cc1ccc(C)c(-c2ccc(=O)n(Cc3c(F)cccc3Cl)n2)c1`, which Potency is on record?
A: inactive

Q: Which Potency does the source give for `Cc1cc(C)cc(S(=O)(=O)c2cn(C)c3cc(N4CCN(C)CC4)c(F)cc3c2=O)c1` here?
A: inactive

Q: Which Potency does the source give for `CCN(C1CCS(=O)(=O)C1)S(=O)(=O)c1ccc2ccccc2c1` (stereo not given) here?
A: inactive

Q: Which Potency does the source give for `CCCCn1c(N)c(N(CCC(C)C)C(=O)c2sc3nc4n(c(=O)c3c2C)CCC4)c(=O)[nH]c1=O` here?
A: inactive

Q: For `Cc1cc(COc2ccccc2)oc1C(=O)O`, which Potency is on record?
A: inactive

Q: With `Cc1cccc(/C=N/Nc2cc(N3CCOCC3)nc(N3CCOCC3)n2)c1` as the compound, how does the Potency read?
A: inactive

Q: For `OC(COc1ccc(Br)cc1)CN1CCN(c2ccccc2)CC1` (stereo not given), which Potency is on record?
A: inactive

Q: With `CCOC(=O)C1(CCOc2ccccc2)CCN(Cc2ccc(O)c(OC)c2)CC1` as the compound, how does the Potency read?
A: inactive

Q: For `CC1CCCC(NC(=O)CNC(=S)N(Cc2ccccc2)Cc2cccs2)C1C` (stereo not given), which Potency is on record?
A: inactive

Q: With `O=C(Cc1n[nH]c(=O)c2ccccc12)Nc1cccc(S(=O)(=O)N2CCCCCC2)c1` as the compound, how does the Potency read?
A: inactive

Q: Which Potency does the source give for `Cc1nc(NC(=O)COC(=O)CCc2ccccc2)c(Cl)cc1Cl` here?
A: inactive

Q: For `Cc1ccc(NS(=O)(=O)c2c(C)nc3sccn3c2=O)c(C)c1`, which Potency is on record?
A: inactive

Q: With `Cc1cc(C)c(S(=O)(=O)N2CCCOC2CNC(=O)C(=O)NCc2cccs2)c(C)c1` (stereo not given) as the compound, how does the Potency read?
A: inactive

Q: With `COc1cc(C2/C(=C(\O)c3ccc4c(c3)CC(C)O4)C(=O)C(=O)N2CC2CCCO2)cc(OC)c1OC` (stereo not given) as the compound, how does the Potency read?
A: inactive

Q: For `CCOc1ccc(-c2n[nH]c(=S)n2Cc2ccccc2)cc1`, which Potency is on record?
A: inactive
